HPGD block: qHTS Assay for Inhibitors of HPGD (15-Hydroxyprostaglandin Dehydrogenase). 15-hydroxyprostaglandin dehydrogenase [NAD(+)] (Homo sapiens), P15428. purified HPGD, NADH fluorescence kinetic, PGE2 substrate. Potency, µM, without a hit: at the top dose activity change, negative = inhibition, actives largely listed as inhibitors. hit rate 4.3% among 150,000; note: % is set by controls: 0 for no effect and ±100 for the full control effect
Target sequence (P15428 whole entry, looked up): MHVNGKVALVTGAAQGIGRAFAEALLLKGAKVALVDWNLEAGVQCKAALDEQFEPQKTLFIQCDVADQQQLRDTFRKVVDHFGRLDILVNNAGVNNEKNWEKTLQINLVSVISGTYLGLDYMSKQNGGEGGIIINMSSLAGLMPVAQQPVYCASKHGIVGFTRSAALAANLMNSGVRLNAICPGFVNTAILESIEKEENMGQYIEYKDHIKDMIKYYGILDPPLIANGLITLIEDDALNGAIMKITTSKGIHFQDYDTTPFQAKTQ
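20 nM HPGD preincubated 15 min at room temperature with compound in 50 mM Tris-HCl pH 8, 0.01% Tween 20. Started with 1 mM NAD+ and 30 uM prostaglandin E2; NADH fluorescence (360/450 nm) read 5 times over 30-s intervals, last minus first.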
Lamin A splicing: qHTS Assay for Modulators of Lamin A Splicing. HeLa LMNA splicing GFP/RFP minigene ratio, 48 h. Potency, µM (series often up to 46.1 µM), inactives show at the highest dose ratio change, negative = inhibition, usual class: inhibitors. hit rate 0.01% among 200,000. AID 1487, 2009; active = well fitted inhibition curve with a large enough effect in the signal ratio, with a control signal flat, not every such curve was filed as active; inconclusive = small, poorly fitted or top-dose-only effect, or effect the other way, or a change in a side signal; the % refers to the signal ratio; note: % is set by controls: 0 for no effect and ±100 for the full control effect
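Read-out is the ratio of GFP to DsRed2 object intensity, acquired by 488 nm laser-scanning cytometry on HeLa lamin A-EGFP minigene reporter cells. Compound incubation 48 hrs at 37 °C in Opti-MEM with 2% FBS; DMSO 0.5% final.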
HTT ATP protect: qHTS Multiplex Assay to Identify Dual Action Probes in a Cell Model of Huntington: Cytoprotection (ATP). PC12 HTT-Q103 induced, cytoprotection, ATP luminescence, 40 h. Potency, µM (top dose mostly 56.4 µM), for the others: cytoprotection (ATP increase), usual class: activators. hit rate 0.14% among 230,000. AID 1471, 2008; active = well fitted curve in the direction sought with a large enough effect; inconclusive = small, poorly fitted or top-dose-only effect, or another doubt; inactive = no such curve, though single readings can be large; an effect the other way counts as inactive or inconclusive; note: % of control where 0% means no effect; nearly all actives have a fitted effect of over 45% in size
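Stable PC12 Q103-GFP cells in serum-supplemented, phenol red-free DMEM; induction by tebufenozide at 100 nM final; compound dose series; cell viability quantified luminescently from ATP.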
HttQ103 aggreg: qHTS Multiplex Assay to Identify Dual Action Probes in a Cell Model of Huntington: Aggregate Formation (GFP); PC12 HttQ103-GFP aggregates, Acumen cytometry, 40 h; Potency, µM (top dose mostly 46.1 µM), inactives show top-dose activity change, negative = inhibition, most hits filed as inhibitors; hit rate 1.1% among 220,000; active = well fitted curve in the direction sought with a large enough effect; inconclusive = small, poorly fitted or top-dose-only effect, or another doubt; inactive = no such curve, though single readings can be large; an effect the other way counts as inactive or inconclusive; note: % is set by controls: 0 for no effect and ±100 for the full control effect; nearly all actives have a fitted effect of over 60% in size
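PC12 cells with ecdysone-inducible HTT exon1 Q103-GFP, induced by 100 nM tebufenozide, given compounds in a concentration series. GFP aggregates (1–25 um, 6 SD above background) counted in lysates by laser-scanning cytometry, 488 nm excitation.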
ALDH1A1 block: qHTS Assay for Inhibitors of Aldehyde Dehydrogenase 1 (ALDH1A1). Aldehyde dehydrogenase 1A1 (Homo sapiens), P00352. Purified ALDH1A1, NADH fluorescence, propionaldehyde substrate. Potency, µM (series often up to 75.3 µM), for inactives: top-dose activity, negative = inhibition, most hits filed as inhibitors. hit rate 7.3% among 220,000;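 note: plate controls were no enzyme wells and a reference inhibitor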
JMJD2E inh: qHTS Assay for Inhibitors of Human Jumonji Domain Containing 2E (JMJD2E); Potency, µM (series often up to 57.1 µM), for inactives: at the top dose activity change, negative = inhibition, most hits filed as inhibitors; AID 2147, 2009; hit rate 1.6% among 230,000; JMJD2E catalytic domain, FDH-coupled NADH fluorescence (FDH is formaldehyde dehydrogenase);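 note: 0% = wells with enzyme and -100% = buffer wells without enzyme; nearly all actives have a fitted effect of over 50% in size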
Target sequence (B2RXH2 1-337 limits assumed): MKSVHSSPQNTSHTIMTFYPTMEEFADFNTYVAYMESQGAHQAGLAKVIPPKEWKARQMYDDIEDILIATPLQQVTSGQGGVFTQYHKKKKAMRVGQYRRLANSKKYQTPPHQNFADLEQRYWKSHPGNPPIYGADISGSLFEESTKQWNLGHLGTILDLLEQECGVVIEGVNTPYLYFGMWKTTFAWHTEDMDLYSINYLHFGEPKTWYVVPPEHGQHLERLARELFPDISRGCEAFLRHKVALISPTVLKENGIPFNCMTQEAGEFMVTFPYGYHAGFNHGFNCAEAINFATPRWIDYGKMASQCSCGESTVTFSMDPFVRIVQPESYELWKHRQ
Numbers without * were called inactive; [ ] = another dose, or the depositor's remark. A selection: hits, their analogues and other compounds. The true share with any hit is near 9.2%. Unless noted, calls come from the whole dose curve; as a rule, active = well fitted inhibition curve with a large enough effect (not every such curve was filed as active); inconclusive = small, poorly fitted or top-dose-only effect, or another doubt; inactive = no such curve, though single readings can be large or run the other way. Potency is the fitted concentration of half-maximal effect.

For NC(=O)Cn1c2[n+](c3ccccc31)CC(O)CS2 (centres undefined) the results were HPGD block -9%, Lamin A splicing 5%, HTT ATP protect 28%, HttQ103 aggreg -8%, ALDH1A1 block 11µM* and JMJD2E inh 1%.
For Cc1ccc(-c2cc(C(=O)N3CCCC3)no2)cc1 the results were HPGD block inconclusive, Lamin A splicing 24%, HTT ATP protect -150%[0.074 µM], HttQ103 aggreg 10%, ALDH1A1 block inconclusive and JMJD2E inh 3%.
`Cc1nc(N2CCOCC2)c2nc(-c3ccccc3)n(CC3CCN(C)CC3)c2n1` gave HPGD block inconclusive, HTT ATP protect 2%, ALDH1A1 block inconclusive and JMJD2E inh inconclusive.
`CCCCNc1oc(-c2ccc(OC)cc2)nc1S(=O)(=O)c1ccccc1` gave HPGD block inconclusive, Lamin A splicing -6%, HTT ATP protect -5%, HttQ103 aggreg -3%, ALDH1A1 block 22µM* and JMJD2E inh -20%.
Screening Cn1ncc2c(Cl)ncnc21 returned HPGD block -7%, HTT ATP protect -9%[10 µM] and ALDH1A1 block 3%[13.5 µM].
`COc1cccc2c3c(c(=O)[nH]c12)CCC(C)(C)O3` gave HPGD block 16µM*, Lamin A splicing -9%, HTT ATP protect -9%, HttQ103 aggreg -12%, ALDH1A1 block 5% and JMJD2E inh -2%.
`CCC(=O)Nc1nc(C)c(C(=O)N2CCCCC2)s1` gave HPGD block 8.9µM*, Lamin A splicing -2%, HTT ATP protect 6%, HttQ103 aggreg -8%, ALDH1A1 block inconclusive and JMJD2E inh -3%.
O=C(Nc1ccc2c(c1)OCO2)c1ccc(N2CCCC2)c([N+](=O)[O-])c1 was read as HPGD block -21%, Lamin A splicing inconclusive, HTT ATP protect 23%[10 µM], HttQ103 aggreg -8%, ALDH1A1 block 16µM* and JMJD2E inh 0%.
O=C(CNc1ccccc1)Nc1ccc(F)cc1 was read as HPGD block -16%, Lamin A splicing inconclusive, HTT ATP protect -8%[0.074 µM], HttQ103 aggreg 1%, ALDH1A1 block 14µM* and JMJD2E inh 0%.
For O=C(CCCn1c(=S)[nH]c2ccccc2c1=O)NCCSCc1ccccc1 the results were HTT ATP protect inconclusive, HttQ103 aggreg -15%, ALDH1A1 block 5% and JMJD2E inh 4%.
For COc1ccc(C(C(=O)OCCN(C)C)c2ccccc2)cc1 (centres undefined) the results were HPGD block -11%, Lamin A splicing 5%, HTT ATP protect -30%, HttQ103 aggreg -14%, ALDH1A1 block 3% and JMJD2E inh 2%.
CC1(C)Oc2ccc3ccc(=O)oc3c2CC1=O was read as HPGD block inconclusive, HTT ATP protect -30%, ALDH1A1 block inconclusive and JMJD2E inh inconclusive.
`Cc1nnn(-c2nonc2N)c1C(=O)N/N=C/c1ccccc1O` gave HPGD block -9%, Lamin A splicing inconclusive, HTT ATP protect 25%[10 µM], HttQ103 aggreg inconclusive, ALDH1A1 block 3% and JMJD2E inh 13µM*.
Screening CCOc1ccc(C(=S)NC2CCCCC2)cc1 returned HPGD block 14µM*, Lamin A splicing -3%, HTT ATP protect -47%, HttQ103 aggreg -3%, ALDH1A1 block 8.9µM* and JMJD2E inh 5%.
COC(=O)/C=C1\OC(c2ccccc2)=CC1=O was read as HPGD block 20µM*, Lamin A splicing inconclusive, HTT ATP protect -5%[10 µM], HttQ103 aggreg 16%, ALDH1A1 block 10µM* and JMJD2E inh 0%.
`CC1(C)C(O)C=C[C@@]2(C)C1CC(=O)O[C@@]1(C)C3=CC(=O)OC(c4ccoc4)[C@]3(C)CCC21` (some centres undefined) gave HPGD block 0%, ALDH1A1 block 22µM* and JMJD2E inh -2%.
Screening COc1ccc2[nH]cc(CCNc3ncnc4ccc(-c5ccccc5OC)cc34)c2c1 returned Lamin A splicing inconclusive, HTT ATP protect -249% and ALDH1A1 block 5%.
For CCOc1ccc(-n2c(=O)c3sccc3n(CC(=O)Nc3cccc(OC)c3)c2=O)cc1 the results were Lamin A splicing inconclusive, HTT ATP protect 41%[10 µM], HttQ103 aggreg 21%, ALDH1A1 block 13% and JMJD2E inh -2%.
For O=C(NCC1CCCO1)C(=Cc1cccc([N+](=O)[O-])c1)C(=O)NCC1CCCO1 (centres undefined) the results were HPGD block -12%, Lamin A splicing inconclusive, HTT ATP protect inconclusive, HttQ103 aggreg inconclusive, ALDH1A1 block -2% and JMJD2E inh 4%.
`COc1ccc(-n2nc(C#N)c(Cl)cc2=O)cc1` gave Lamin A splicing inconclusive, HTT ATP protect -3%[10 µM], HttQ103 aggreg 25µM*, ALDH1A1 block inconclusive and JMJD2E inh -15%.
For COc1ccc(NC(=O)CCS(=O)(=O)c2cccc3nonc23)cc1 the results were HTT ATP protect -34%, HttQ103 aggreg -1%, ALDH1A1 block inconclusive and JMJD2E inh -3%.
Screening COc1ccc(-c2cnnc(N/N=C/c3ccc(O)cc3)n2)cc1 returned HttQ103 aggreg inconclusive, ALDH1A1 block 16% and JMJD2E inh 35%.
Screening O=C(NC(=S)Nc1nc(-c2ccccc2)cs1)c1cccnc1 returned HTT ATP protect -51%, HttQ103 aggreg -2%, ALDH1A1 block 8.9µM* and JMJD2E inh 5%.
`O=C(C[n+]1ccc(Cc2ccccc2)cc1)Nc1ccc([N+](=O)[O-])cc1Cl` gave Lamin A splicing inconclusive, HttQ103 aggreg inconclusive, ALDH1A1 block 20µM* and JMJD2E inh 2%.
For CC(=O)c1cccc(NC(=O)c2cc3nc(-c4ccc(Br)cc4)cc(C(F)(F)F)n3n2)c1 the results were Lamin A splicing -11%[46 µM].
Nc1c(C(=O)NCc2cccnc2)sc(=S)n1-c1ccccc1 was read as HPGD block 14µM*, Lamin A splicing -11%, HTT ATP protect -6%, HttQ103 aggreg -13%, ALDH1A1 block 8.9µM* and JMJD2E inh -12%.
For Cc1nonc1C1CCCN1Cc1cn[nH]c1-c1ccc2c(c1)OCO2 (centres undefined) the results were HTT ATP protect -17%, HttQ103 aggreg inconclusive, ALDH1A1 block 16µM* and JMJD2E inh 4%.

Screening data (PubChem)
